# NadD block = inhibitors of S. aureus NadD, primary screen, biochemical, colorimetric, uHTS | AID 602399, 2012 | 360,000 tested, 0.78% active | purified NadD enzyme, colorimetric absorbance read-out | inhibition, % at 20 µM; in the data active = inhibition above about 26%
# Neddylation inh = inhibitors of cullin neddylation, primary screen, biochemical, TR-FRET, uHTS, NAE and Ubc12; inhibition, % at 25 µM; AID 651699, 2012; 360,000 tested, 0.58% active; NEDD8-conjugating enzyme Ubc12 (Homo sapiens) + NEDD8-activating enzyme E1 regulatory …; in the data active = inhibition above about 36%
# sPLA2-III inh = human group III sPLA2 inhibitors, primary screen, biochemical, QFRET, BODIPY PC-A2 liposome substrate. QFRET BODIPY PC-A2 liposome hydrolysis, fluorescence. inhibition, % at 12.2 µM. 370,000 tested, 0.56% active. AID 743126, 2013;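 active = inhibition above mean plus 3 SD of compounds lying within the high and low control bounds, cut at about 19% in these data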;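 also: 0% = median of test compound wells and 100% = no enzyme DMSO wells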
# ARNT TACC3 PPI = disruptors of ARNT/TACC3 protein interaction, primary screen, biochemical, AlphaScreen, single concentration; 390,000 tested, 0.66% active; inhibition, % at 9.99 µM; AlphaScreen His-ARNT PAS-B/GST-TACC3 binding, luminescence; TACC3 fragment carries E629A point mutation;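 active = mean inhibition of replicates at least 50% and at least half of replicates each reaching 50%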;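 also: 0% = complete ARNT plus TACC3 wells and 100% = ARNT alone without TACC3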
# DAGLB inh = DAGLB lipase inhibitors, primary screen, biochemical, fluorescence, HTS; Diacylglycerol lipase-beta (Homo sapiens), Q8NCG7; HEK293T DAGLB membrane lysate, EnzChek fluorogenic substrate; inhibition, % at 5.17 µM; 340,000 tested, 0.059% active; AID 504411, 2011; in the data active = inhibition above about 34%;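 also: 0% = enzyme with vehicle and 100% = wells lacking enzyme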
# sPLA2 confirm = human group III sPLA2 inhibitors, confirmation, biochemical, QFRET, triplicate; shares compounds with sPLA2-III inh; recombinant hGIII-sPLA2, BODIPY PC-A2 QFRET fluorescence; inhibition, % at 12.2 µM; 2,000 tested, 34% active;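 active = mean inhibition across triplicates above the hit cutoff set in the earlier primary screen, cut at about 19% in these data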;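 also: 0% = enzyme with DMSO and 100% = DMSO wells lacking enzyme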
# 535nm interf = 535nm fluorescence optical interference, confirmation, artefact control for HGIII-sPLA2 inhibitor project, biochemical, QFRET | shares compounds with sPLA2-III inh | BODIPY FL product fluorescence interference | inhibition, % at 12.2 µM | 2,000 tested, 8.5% active;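 active = average inhibition above the solvent-only control mean plus 3 SD, cut at about 6% in these data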;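 also: 0% = DMSO with substrate plus product and 100% = DMSO with substrate alone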
# 535nm interf DR = 535nm fluorescence optical interference, dose response, artefact control for HGIII-sPLA2 inhibitor project, biochemical, QFRET | shares compounds with sPLA2-III inh | BODIPY FL product fluorescence interference, cell-free | IC50, µM | 240 tested, under 10 active;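 active = IC50 at or below 10 µM; inactive = IC50 above 10 µM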
# An asterisk follows results filed as active; . = no result shown. Rows were chosen to be rich in hits. Some 2% of all compounds tested hit in one or more screens of this group.
SMILES,NadD block,Neddylation inh,sPLA2-III inh,ARNT TACC3 PPI,DAGLB inh,sPLA2 confirm,535nm interf,others
Cc1cccc(NC(=S)NNC(=O)c2ccccc2Br)c1,5,-1,31*,34,1,26*,2,
Cc1coc2c(C)c3oc(=O)c(CC(=O)N[C@@H](CC(C)C)C(=O)O)c(C)c3cc12,3,.,-7,-7,-7,.,.,
CC(C)C#Cc1cnc2c(c1)C(=O)N([C@H](C)CO)C[C@@H](C)[C@@H](CN(C)C(=O)c1ccccc1F)O2,.,.,.,-2,.,.,.,
COc1ccc(/C=N/NC(=S)NCc2ccccc2)cc1OC,-1,-2,24*,3,-6,14,-5,
O=C(CSc1nc2ccccc2c(=O)n1-c1ccc(SC(F)F)cc1)Nc1ccc(N2CCOCC2)cc1,19,16,21*,-16,-1,5,-8,
Cc1ccc(S(=O)(=O)Nc2cccc3c2O[C@@H](CN(C)C(=O)Nc2ccc(F)cc2)[C@H](C)CN([C@H](C)CO)C3=O)cc1,.,.,.,-5,.,.,.,
CCOc1ccccc1NC(=O)CSc1nc2nc(-c3cccs3)cc(C(F)(F)F)c2c(=O)[nH]1,13,33,-18,-6,14,.,.,
CC(C)NC(=O)N(C)C[C@H]1OCCCC[C@@H](C)Oc2ccc(NC(=O)C3CCCCC3)cc2C(=O)N([C@@H](C)CO)C[C@H]1C,.,.,.,-9,.,.,.,
Cc1ccc(Cn2c(=S)[nH]c3ccccc3c2=O)cc1,3,-6,8,-3,-6,.,.,
Cc1nn(-c2ccccc2)c(Cl)c1/C=N/NC(=O)c1cccnc1,4,3,2,-9,2,.,.,
CNC(=O)CCN(Cc1ccco1)S(=O)(=O)c1ccc(OC)c(OC)c1,-3,3,23*,10,0,0,-7,
C[C@@H]1CN([C@H](C)CO)S(=O)(=O)c2ccc(C#CC3CC3)cc2O[C@@H]1CN(C)C,.,.,.,-2,.,.,.,
C[C@@H]1CN([C@@H](C)CO)C(=O)c2cc(NC(=O)Nc3ccccc3)ccc2O[C@@H](C)CCCCO[C@@H]1CN(C)S(=O)(=O)c1ccc(F)cc1,.,.,.,-7,.,.,.,
C[C@@H]1CN([C@H](C)CO)S(=O)(=O)c2ccc(C#CC(C)(C)O)cc2O[C@@H]1CN(C)C(=O)C1CCCCC1,.,.,.,-4,.,.,.,
CN(C)c1ccc(/C=N/NC(=O)c2ccn(C)n2)cc1,-9,-4,20*,-5,0,7,-4,
O=C1NC(=S)NC1=Cc1ccccc1O,1,-56,22*,13,2,8,1,
CC(C)NC(=O)N(C)C[C@H]1OCCCC[C@H](C)Oc2ccc(NC(=O)CCC(F)(F)F)cc2C(=O)N([C@H](C)CO)C[C@@H]1C,.,.,.,8,.,.,.,
CN(C)c1ccc(/C=N/NC(N)=S)cc1[N+](=O)[O-],-1,-50,21*,10,5,20*,-2,
Cc1ccc(-c2ccc3c(c2)O[C@H](CN(C)Cc2ccncc2)[C@H](C)CN([C@H](C)CO)S3(=O)=O)cc1,.,.,.,-6,.,.,.,
COc1cccc(S(=O)(=O)N[C@H]2CC[C@H](CCn3cc(-c4ccc(F)cc4)nn3)O[C@@H]2CO)c1,.,.,.,-2,.,.,.,
OCCNC(=S)NCCc1ccccc1,0,3,20*,-2,1,4,-1,
COc1ccc(-n2c(SCC(=O)NNC(=S)Nc3ccccc3)nc3ccccc3c2=O)cc1,.,.,36*,.,.,39*,4,535nm interf DR=>122
O=C(C[C@H]1CC[C@@H](NS(=O)(=O)c2cccc(F)c2)[C@@H](CO)O1)NCc1ccc2c(c1)OCO2,.,.,.,-4,.,.,.,
C[C@@H]1CCCCO[C@@H](CN(C)Cc2ccncc2)[C@H](C)CN([C@H](C)CO)C(=O)c2cc(NC(=O)Nc3ccc4c(c3)OCO4)ccc2O1,.,.,.,4,.,.,.,
CCOc1ccc(C2OCCC(C)O2)cc1OC (configuration not stated),1,-4,20*,-3,0,2,-6,
SMILES,NadD block,Neddylation inh,sPLA2-III inh,ARNT TACC3 PPI,DAGLB inh,sPLA2 confirm,535nm interf,others
COc1ccc(CC(N)c2csc(NC(=O)Nc3ccc(OC)cc3)n2)cc1 (configuration not stated),15,10,6,.,.,.,.,
CCN(CC)S(=O)(=O)c1ccc(C)c(NC(=O)COc2ccc3c(C)cc(=O)oc3c2)c1,-4,2,20*,-8,0,-12,-11,
COc1ccc2c(c1)C1C=CCC1C(c1cc3c(cc1Br)OCO3)N2 (configuration not stated),44*,-26,20*,5,9,34*,8.9*,
CCCNC(=O)Nc1ccc2c(c1)OC[C@H](C)N(CCC(F)(F)F)C[C@H](C)[C@H](OC)CN(C)C2=O,.,.,.,22,.,.,.,
C[C@@H]1CN([C@H](C)CO)S(=O)(=O)c2ccc(C#CC3CCCCC3)cc2O[C@@H]1CN(C)C,.,.,.,6,.,.,.,
CCNC(=S)NNC(=O)c1cccc(Br)c1,1,2,22*,2,-1,33*,-4,
C[C@@H]1CN([C@H](C)CO)C(=O)c2cc(/C=C/c3ccccc3)cnc2O[C@@H]1CN(C)Cc1cncnc1,.,.,.,-3,.,.,.,
O=C1C(SCCO)=C(SCCO)C(=O)c2ccccc21,5,-26,-4,25,-8,.,.,
CN(C)c1ccc(N=Cc2nc(-c3ccccc3)oc2OC(=O)c2cccc(Cl)c2)cc1,-1,2,22*,-14,-1,8,-4,
C[C@@H]1CN([C@@H](C)CO)C(=O)Cc2cc(NC(=O)Nc3ccc4c(c3)OCO4)ccc2O[C@H]1CN(C)Cc1ccc(C(F)(F)F)cc1,.,.,.,-2,.,.,.,
CCOC1(c2ccccc2)OC(=O)c2ccccc21 (configuration not stated),-7,8,22*,-8,-2,0,-5,
Cc1ccc(NC(=O)C2CCCO2)cc1[N+](=O)[O-] (configuration not stated),-4,-39,20*,-4,-1,1,-2,
COCCOC(=O)C1=C(C)NC(SCC(=O)NC(C)(C)C)=C(C#N)C1c1ccco1 (configuration not stated),0,7,-16,4,-1,.,.,

# High-throughput results deposited in PubChem BioAssay by several laboratories.
